Compound activity (PubChem)
HT1080 IDH1KD tx – qHTS for induction of synthetic lethality in tumor cells producing 2HG: qHTS for the HT-1080-IDH1KD cell line. 2% of 360,000 active. HT-1080 IDH1 knockdown viability, ATP luminescence, 48 h. Potency, µM (highest dose often 46.1 µM), actives largely listed as cytotoxic
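After a 2 h attachment period, IDH1KD HT-1080 cells took pin-transferred compound for 48 h at 37 °C; ATP-based luminescence after 10 min room-temperature reagent incubation reported viability.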
TDP1 cell CPT – qHTS for Inhibitors of human tyrosyl-DNA phosphodiesterase 1 (TDP1): qHTS in cells in presence of CPT. chicken DT40 Tdp1-/-;hTDP1 cells + 20 nM CPT, ATP luminescence, 48 h. Potency, µM (top dose mostly 46.2 µM), actives largely listed as inhibitors. 12% of 420,000 active. AID 686979, 2013; note: nearly all actives have a fitted effect of over 55% in size
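Chicken DT40 Tdp1-/- cells complemented with human TDP1, 400 cells/well, exposed to compounds plus 20 nM camptothecin for at least 48 h at 37 C; viability read as ATP content by CellTiter-Glo luminescence.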
HT1080NT lethal – qHTS for induction of synthetic lethality in tumor cells producing 2HG: qHTS for the HT-1080-NT fibrosarcoma cell line; HT-1080-NT fibrosarcoma viability, CellTiter-Glo ATP luminescence, 48 h; Potency, µM (highest dose often 46.1 µM), hits mostly cytotoxic; 1.6% of 360,000 active; AID 686970, 2013;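 note: NT is the 2HG producing partner of a matched IDH1 knockdown line; nearly all actives have a fitted effect of over 55% in size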
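Fibrosarcoma NT cells, 750 per well in 5% FBS RPMI, were exposed to compound for 48 hours. Viability: CellTiter-Glo luminescence.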
IL1B secr inh – qHTS for Inhibitors of Inflammasome Signaling: IL-1-beta AlphaLISA Primary Screen. AID 743279, 2014. 4.7% of 360,000 active. THP-1 LPS/ATP IL-1B secretion, AlphaLISA, 16 h; active compounds read low. activity change, % at 57.5 µM; in the data active = activity change below about -50%; inconclusive = mostly about -30% to -49%
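Secreted IL-1B measured by AlphaLISA bead assay after 16 h compound exposure of THP-1 cells; compounds (final up to 57.5 uM) added 1 h before LPS (250 ng/mL) and ATP (1.25 mM) stimulation; lower signal means less secretion.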
TDP1 cell noCPT – qHTS for Inhibitors of human tyrosyl-DNA phosphodiesterase 1 (TDP1): qHTS in cells in absence of CPT | AID 686978, 2013 | Potency, µM (series often up to 46.2 µM), most hits filed as inhibitors | 15% of 420,000 active | DT40 Tdp1-/- hTDP1 cells, no CPT, ATP luminescence, 48 h; note: nearly all actives have a fitted effect of over 55% in size
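Luminescent ATP content (CellTiter-Glo) served as the growth readout. Knockout chicken DT40 cells expressing human TDP1 were exposed to compounds without camptothecin for a minimum 48 hr at 37 °C.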
Each line names hits and unclear results; the compound was inactive in the other large screens. This is a sample that favours compounds with a hit; in the whole collection about 19% have one here. Unless noted, calls come from the whole dose curve; as a rule, active = well fitted curve in the direction sought with a large enough effect; inconclusive = small, poorly fitted or top-dose-only effect, or another doubt; inactive = no such curve, though single readings can be large; an effect the other way counts as inactive or inconclusive.

O=C(c1ccc([N+](=O)[O-])s1)N1CCN(c2ccccn2)CC1	HT1080 IDH1KD tx inconclusive, TDP1 cell CPT 23µM, TDP1 cell noCPT 15µM
O=C(NNC(=O)c1cc2cc(Br)ccc2oc1=O)c1ccc(O)cc1O	HT1080 IDH1KD tx 1.84µM, TDP1 cell CPT 5.17µM, HT1080NT lethal inconclusive, TDP1 cell noCPT 9.2µM
CCCCCCCCN1C(=O)[C@H](CC(=O)NCCCOC)C[C@@]2(C(=O)OC)CCCCC=C12	TDP1 cell CPT inconclusive, TDP1 cell noCPT 16µM
CCN(CC)CC(=O)Nc1ccc(-c2nc3cc(NC(=O)CN(CC)CC)ccc3o2)cc1	TDP1 cell CPT 21µM, TDP1 cell noCPT 18µM
COc1ccc(-n2nnnc2C(c2cccs2)N2CCN(C/C=C/c3ccccc3)CC2)cc1 (configuration not stated)	HT1080 IDH1KD tx inconclusive, TDP1 cell CPT 16µM, HT1080NT lethal inconclusive, TDP1 cell noCPT 16µM
COc1ccc(NC(=O)c2c(NCc3cccs3)sc3c2CCCC3)cc1	TDP1 cell CPT inconclusive, TDP1 cell noCPT 21µM (no result: HT1080 IDH1KD tx, HT1080NT lethal, IL1B secr inh)
C[C@@H]1CN([C@H](C)CO)C(=O)CCCn2nncc2CO[C@H]1CN(C)C(=O)Cc1ccccc1	none
CC(C)c1ccc(CCNC(=O)CCNC(=O)c2ccc(Br)cc2)cc1	none
N#CC(/C(=N/S(=O)(=O)c1cccs1)c1ccccc1)c1nc2ccccc2[nH]1 (configuration not stated)	TDP1 cell noCPT 7.3µM
CC1CN(C(=O)Nc2ccc(F)cc2)C2(CCCCCC2)O1 (configuration not stated)	none
CCC(=O)N1CCc2cc(-c3csc(NC(=O)c4ccco4)n3)ccc21	TDP1 cell CPT inconclusive, HT1080NT lethal inconclusive, TDP1 cell noCPT 13µM
CC(C)CN1C(=O)C(=O)N(CC(=O)NCCCc2ccccc2)C1=O	none
O=C(c1cc(-c2ccncc2)nc2ccccc12)N1CCN(S(=O)(=O)/C=C/c2ccccc2)CC1	TDP1 cell CPT inconclusive, IL1B secr inh inconclusive, TDP1 cell noCPT 18µM
NC(=S)N/N=C/c1ccccc1OC(=O)c1cc2ccccc2oc1=O	TDP1 cell CPT inconclusive, TDP1 cell noCPT 6.51µM
CC1CCCN(Cc2c(O)ccc3c(=O)c(Oc4ccccc4Cl)c(C(F)(F)F)oc23)C1 (configuration not stated)	none (no result: HT1080 IDH1KD tx, HT1080NT lethal, IL1B secr inh)
C[n+]1c(/C=C/c2ccc(N)cc2)sc2ccccc21	TDP1 cell CPT 18µM, TDP1 cell noCPT inconclusive (no result: HT1080 IDH1KD tx, HT1080NT lethal, IL1B secr inh)
COc1ccc(-n2nnnc2C(c2ccnc3ccccc23)N2CCN(C/C=C/c3ccccc3)CC2)cc1 (configuration not stated)	HT1080 IDH1KD tx inconclusive, TDP1 cell CPT 7.3µM, HT1080NT lethal inconclusive, IL1B secr inh inconclusive, TDP1 cell noCPT 4.6µM
O=C(O)c1cc2cc(Oc3ccccc3)ccc2[nH]1	none
c1ccc(-c2nc(C3CCCCC3)c3ccccc3n2)cc1	none
O=[N+]([O-])c1ccccc1/C=N\Nc1nccs1	none
C[C@H](CO)N1C[C@H](C)[C@@H](CN(C)C(=O)Nc2ccc(C(F)(F)F)cc2)Oc2c(NC(=O)C3CCCCC3)cccc2C1=O	TDP1 cell CPT inconclusive, IL1B secr inh -58, TDP1 cell noCPT inconclusive
CCN(CC(=O)Nc1ccccc1C(F)(F)F)C(=O)c1ccc2[nH]c3c(c2c1)CC(C)CC3 (configuration not stated)	TDP1 cell CPT inconclusive, IL1B secr inh -62.4, TDP1 cell noCPT 18.4µM
CC(NS(=O)(=O)c1ccc(NC(=O)N2CCCCC2)cc1)c1ccccc1 (configuration not stated)	TDP1 cell noCPT inconclusive
CSCCC(C(=O)N(C)CC(=O)Nc1cccc(F)c1)N1C(=O)c2ccccc2C1=O (configuration not stated)	none
CCOC(=O)c1c(NC(=O)c2cc(C)oc2C)sc(C(=O)Nc2ccc(Cl)cc2)c1C	TDP1 cell CPT 8.9µM, TDP1 cell noCPT 5.6µM
O=C(NCC1CCCN1S(=O)(=O)c1ccccc1)C(=O)NC1CC1 (configuration not stated)	none
COc1ccccc1N/C(=N/S(=O)(=O)c1ccc(C)cc1)c1ccc(Cl)cc1	TDP1 cell CPT 16µM, TDP1 cell noCPT inconclusive
CC1CCc2[nH]c3ccc(C(=O)N(C)CC(=O)Nc4ccc(F)cc4)cc3c2C1 (configuration not stated)	HT1080 IDH1KD tx inconclusive, TDP1 cell CPT inconclusive, TDP1 cell noCPT 10.3µM
O=[N+]([O-])c1ccccc1S(=O)(=O)Nc1ccc2c(c1)OCCO2	TDP1 cell CPT inconclusive, TDP1 cell noCPT inconclusive
COC(=O)[C@]12CCCCC=C1N(Cc1ccccc1)C(=O)[C@H](CC(=O)NCc1cccc(C(F)(F)F)c1)C2	HT1080 IDH1KD tx inconclusive, TDP1 cell CPT inconclusive, HT1080NT lethal inconclusive, TDP1 cell noCPT inconclusive
CC(C)NC(=O)CN1CCN(C(c2ccnc3ccccc23)c2nnnn2-c2ccc3c(c2)OCCO3)CC1 (configuration not stated)	none
CCn1c(C)c(C2=CCN(S(=O)(=O)c3ccccc3)CC2)c2ccccc21	TDP1 cell CPT inconclusive, TDP1 cell noCPT inconclusive
O=C1C(Nc2ccccc2)=C(NS(=O)(=O)c2ccccc2)C(=O)c2ccccc21	TDP1 cell noCPT inconclusive
Cn1c(-c2cccc(OCc3ccccc3)c2)nc2c1c(=O)[nH]c(=O)n2Cc1ccccc1	TDP1 cell CPT 21µM, TDP1 cell noCPT 16µM
COc1cc(C(=O)NCC(=O)N/N=C/c2ccc(OC(=O)c3ccco3)cc2)cc(OC)c1OC	none
O=C(NNc1nc(-c2ccccc2)cs1)c1ccc(F)cc1	HT1080NT lethal inconclusive
CCOc1ccc(NC(=S)NN2CCN(C)CC2)cc1	none
CC(=O)c1sc(NC(=O)C2CC(=O)N(Cc3ccccc3)C2)nc1-c1ccccc1 (configuration not stated)	none
COC(=O)[C@@]12C[C@@H](CC(=O)NCc3cccc(C(F)(F)F)c3)C(=O)N(Cc3ccccc3)C1=CCC(C)(C)C2	HT1080 IDH1KD tx inconclusive, TDP1 cell CPT inconclusive, HT1080NT lethal inconclusive, IL1B secr inh -78.1, TDP1 cell noCPT inconclusive
CCN(CC(=O)Nc1ccc(S(=O)(=O)N2CCCC2)cc1)Cc1ccccc1	TDP1 cell CPT 16.4µM, TDP1 cell noCPT inconclusive
NC1=NC2(CCCC2)N=C(Nc2ccccc2)N1	none
COc1ccc(N=CC2=C(O)c3ccccc3C2=O)c(OC)c1	TDP1 cell CPT inconclusive, HT1080NT lethal inconclusive, TDP1 cell noCPT 18µM
